Measured values reported in paper PMC7862700, “An all-to-all approach to the identification of sequence-specific readers for epigenetic DNA modifications on cytosine”.

Legend:
Assay in all cases: DAPPL (digital affinity profiling via proximity ligation, sequencing); 10 mM Tris-HCl pH 7.5, 50 mM NaCl, 1 mM DTT, 4% glycerol, room temperature, 30 min; GST-TFs on glutathione beads, 16-mer random dsDNA library, 0.1% formaldehyde crosslink after washing; high values mean tight binding
FEV = biological target: T1, FEV (Homo sapiens, UniProt Q99581 1-238); settings: protein: recombinant; tags: N-terminal GST; dsDNA, one strand shown
T1 sequence: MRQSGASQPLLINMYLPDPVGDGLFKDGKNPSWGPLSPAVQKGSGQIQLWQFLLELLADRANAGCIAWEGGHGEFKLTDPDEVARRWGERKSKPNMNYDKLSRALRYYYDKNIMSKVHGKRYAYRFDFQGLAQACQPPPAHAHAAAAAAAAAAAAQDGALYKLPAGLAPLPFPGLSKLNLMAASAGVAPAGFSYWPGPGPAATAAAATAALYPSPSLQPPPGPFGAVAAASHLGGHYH
Outline: (§1)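 Sequencing on an Illumina NextSeq500 followed washing, crosslinking with 0.1% formaldehyde, proximity ligation (BsaI/T4 ligase, 1 h, 37 °C) and PCR amplification of pools that had been incubated for 30 min at room temperature with 200 nmole of a random double-stranded 16-mer DNA library in Tris/NaCl/DTT/glycerol buffer. Each pool held DNA-barcoded human transcription factors, expressed in yeast as GST fusions and captured on glutathione beads, plus a tag-only sample. Binding signal is a hexamer's read frequency for a factor divided by its frequency in the tag-only sample.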

ETV5 = ETV5 (Homo sapiens, UniProt P41161 1-510); settings: protein: recombinant; tags: N-terminal GST; dsDNA, one strand shown
Outline: as §1

HSF1 = HSF1 (Homo sapiens, UniProt Q00613 1-529); settings: protein: recombinant; tags: N-terminal GST; chain copies: 3; dsDNA, one strand shown
Outline: as §1

SPIC = biological target: T2, SPIC (Homo sapiens, UniProt Q8N5J4 1-248); settings: protein: recombinant; tags: N-terminal GST; dsDNA, one strand shown
T2 sequence: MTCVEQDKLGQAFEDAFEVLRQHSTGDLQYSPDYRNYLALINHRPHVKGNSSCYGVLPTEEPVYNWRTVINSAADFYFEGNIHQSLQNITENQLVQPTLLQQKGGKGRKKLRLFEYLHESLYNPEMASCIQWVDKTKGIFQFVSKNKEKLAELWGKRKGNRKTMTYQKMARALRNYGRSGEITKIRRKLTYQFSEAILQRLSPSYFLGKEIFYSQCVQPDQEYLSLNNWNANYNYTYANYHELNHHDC
Outline: as §1

ELF4 = ELF4 (Homo sapiens, UniProt Q99607 1-663); settings: protein: recombinant; tags: N-terminal GST; dsDNA, one strand shown
Outline: as §1

ELK4 = biological target: T3, ELK4 (Homo sapiens, UniProt P28324-2 1-405); settings: protein: recombinant; tags: N-terminal GST; dsDNA, one strand shown
T3 sequence: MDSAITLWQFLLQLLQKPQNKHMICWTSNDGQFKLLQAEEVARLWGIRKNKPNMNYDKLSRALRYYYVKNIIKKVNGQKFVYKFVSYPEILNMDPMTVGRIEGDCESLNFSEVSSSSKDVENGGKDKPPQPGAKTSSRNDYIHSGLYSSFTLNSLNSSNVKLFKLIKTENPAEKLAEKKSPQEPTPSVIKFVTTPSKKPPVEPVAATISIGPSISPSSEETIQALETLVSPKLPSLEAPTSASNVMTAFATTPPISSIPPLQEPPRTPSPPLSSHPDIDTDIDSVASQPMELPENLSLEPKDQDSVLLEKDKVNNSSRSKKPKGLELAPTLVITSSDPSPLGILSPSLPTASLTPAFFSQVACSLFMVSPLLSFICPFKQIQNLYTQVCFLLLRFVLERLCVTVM
Outline: as §1

ETV2 = biological target: T4, ETV2 (Homo sapiens, UniProt O00321 1-342); settings: protein: recombinant; tags: N-terminal GST; dsDNA, one strand shown
T4 sequence: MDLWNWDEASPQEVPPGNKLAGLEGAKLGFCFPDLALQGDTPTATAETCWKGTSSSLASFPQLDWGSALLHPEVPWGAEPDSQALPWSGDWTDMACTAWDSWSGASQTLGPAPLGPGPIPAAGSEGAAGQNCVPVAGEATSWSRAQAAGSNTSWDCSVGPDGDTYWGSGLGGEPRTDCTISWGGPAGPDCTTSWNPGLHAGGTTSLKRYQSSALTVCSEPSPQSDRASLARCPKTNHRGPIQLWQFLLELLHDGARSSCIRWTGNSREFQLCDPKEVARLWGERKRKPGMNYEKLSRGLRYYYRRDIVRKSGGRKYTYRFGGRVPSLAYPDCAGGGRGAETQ
Outline: as §1

ELF3 = biological target: T5, ELF3 (Homo sapiens, UniProt P78545 1-371); settings: protein: recombinant; tags: N-terminal GST; dsDNA, one strand shown
T5 sequence: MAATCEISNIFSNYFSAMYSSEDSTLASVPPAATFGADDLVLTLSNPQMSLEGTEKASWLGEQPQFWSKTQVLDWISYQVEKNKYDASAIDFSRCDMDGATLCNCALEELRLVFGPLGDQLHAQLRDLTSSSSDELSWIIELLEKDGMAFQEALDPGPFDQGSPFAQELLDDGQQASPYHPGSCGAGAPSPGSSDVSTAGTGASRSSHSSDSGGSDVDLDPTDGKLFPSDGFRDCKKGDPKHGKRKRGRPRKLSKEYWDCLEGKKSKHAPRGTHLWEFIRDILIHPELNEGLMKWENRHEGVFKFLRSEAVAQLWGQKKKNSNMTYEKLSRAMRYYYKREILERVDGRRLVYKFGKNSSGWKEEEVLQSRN
Outline: as §1

CRX = CRX (Homo sapiens, UniProt O43186 1-299); settings: protein: recombinant; tags: N-terminal GST; dsDNA, one strand shown
Outline: as §1

ETV1 = ETV1 (Homo sapiens, UniProt P50549 1-477); settings: protein: recombinant; tags: N-terminal GST; dsDNA, one strand shown
Outline: as §1

Chain of HSF1 (Q00613 whole entry): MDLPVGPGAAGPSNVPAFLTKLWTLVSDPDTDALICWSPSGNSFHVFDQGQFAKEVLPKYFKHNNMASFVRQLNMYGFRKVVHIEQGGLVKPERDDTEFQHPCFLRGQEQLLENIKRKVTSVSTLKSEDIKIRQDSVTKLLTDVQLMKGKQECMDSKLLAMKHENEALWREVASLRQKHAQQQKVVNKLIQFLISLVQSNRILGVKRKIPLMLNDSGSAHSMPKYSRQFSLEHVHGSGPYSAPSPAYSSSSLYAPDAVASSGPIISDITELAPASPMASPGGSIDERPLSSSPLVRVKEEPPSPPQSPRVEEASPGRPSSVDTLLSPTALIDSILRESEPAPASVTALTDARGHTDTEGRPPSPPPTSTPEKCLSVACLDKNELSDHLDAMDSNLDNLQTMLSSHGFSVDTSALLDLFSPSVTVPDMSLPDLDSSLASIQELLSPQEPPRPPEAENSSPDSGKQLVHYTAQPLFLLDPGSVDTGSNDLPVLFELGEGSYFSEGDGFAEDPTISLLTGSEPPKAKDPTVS
Chain of ELF4 (Q99607 whole entry): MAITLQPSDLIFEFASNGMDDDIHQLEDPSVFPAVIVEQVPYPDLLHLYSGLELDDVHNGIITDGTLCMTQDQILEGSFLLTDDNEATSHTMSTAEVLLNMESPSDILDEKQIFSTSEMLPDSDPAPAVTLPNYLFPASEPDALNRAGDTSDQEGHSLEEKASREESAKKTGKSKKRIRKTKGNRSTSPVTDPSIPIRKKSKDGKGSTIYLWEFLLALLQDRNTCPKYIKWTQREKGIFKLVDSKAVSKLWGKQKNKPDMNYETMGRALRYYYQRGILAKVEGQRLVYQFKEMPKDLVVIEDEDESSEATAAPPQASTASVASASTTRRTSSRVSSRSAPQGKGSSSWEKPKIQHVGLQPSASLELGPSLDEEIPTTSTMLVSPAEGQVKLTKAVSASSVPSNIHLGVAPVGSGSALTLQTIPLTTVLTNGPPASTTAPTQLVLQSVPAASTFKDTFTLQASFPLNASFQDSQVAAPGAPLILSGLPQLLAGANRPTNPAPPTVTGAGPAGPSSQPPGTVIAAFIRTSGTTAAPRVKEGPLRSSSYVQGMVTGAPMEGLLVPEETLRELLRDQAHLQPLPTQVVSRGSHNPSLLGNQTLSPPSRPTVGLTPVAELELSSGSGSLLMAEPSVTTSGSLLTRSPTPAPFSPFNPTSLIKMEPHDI
Chain of ETV5 (P41161 whole entry): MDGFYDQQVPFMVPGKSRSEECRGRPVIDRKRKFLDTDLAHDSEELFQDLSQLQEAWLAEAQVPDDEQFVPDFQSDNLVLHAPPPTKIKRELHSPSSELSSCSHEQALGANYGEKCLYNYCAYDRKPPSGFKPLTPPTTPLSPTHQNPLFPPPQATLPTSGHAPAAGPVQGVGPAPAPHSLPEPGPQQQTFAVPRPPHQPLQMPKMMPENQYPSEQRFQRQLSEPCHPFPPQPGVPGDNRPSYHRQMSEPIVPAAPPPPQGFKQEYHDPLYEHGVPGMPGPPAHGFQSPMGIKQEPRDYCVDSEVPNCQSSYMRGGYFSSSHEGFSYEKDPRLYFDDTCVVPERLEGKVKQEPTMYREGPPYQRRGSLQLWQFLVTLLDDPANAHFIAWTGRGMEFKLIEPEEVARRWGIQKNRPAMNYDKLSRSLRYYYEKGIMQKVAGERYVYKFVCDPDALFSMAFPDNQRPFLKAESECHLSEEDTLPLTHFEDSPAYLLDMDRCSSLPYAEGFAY
Chain of ETV1 (P50549 whole entry): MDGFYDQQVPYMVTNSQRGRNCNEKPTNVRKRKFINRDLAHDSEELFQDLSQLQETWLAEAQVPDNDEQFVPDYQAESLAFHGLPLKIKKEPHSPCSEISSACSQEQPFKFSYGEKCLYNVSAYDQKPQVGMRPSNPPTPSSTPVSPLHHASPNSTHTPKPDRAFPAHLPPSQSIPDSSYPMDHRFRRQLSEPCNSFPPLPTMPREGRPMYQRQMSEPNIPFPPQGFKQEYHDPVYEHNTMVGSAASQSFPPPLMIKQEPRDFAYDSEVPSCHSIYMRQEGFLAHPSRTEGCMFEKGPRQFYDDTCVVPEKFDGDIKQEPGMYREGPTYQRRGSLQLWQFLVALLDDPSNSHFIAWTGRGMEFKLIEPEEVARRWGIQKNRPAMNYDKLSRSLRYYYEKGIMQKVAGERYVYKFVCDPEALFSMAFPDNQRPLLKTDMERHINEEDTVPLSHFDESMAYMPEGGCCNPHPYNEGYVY
Chain of CRX (O43186 whole entry): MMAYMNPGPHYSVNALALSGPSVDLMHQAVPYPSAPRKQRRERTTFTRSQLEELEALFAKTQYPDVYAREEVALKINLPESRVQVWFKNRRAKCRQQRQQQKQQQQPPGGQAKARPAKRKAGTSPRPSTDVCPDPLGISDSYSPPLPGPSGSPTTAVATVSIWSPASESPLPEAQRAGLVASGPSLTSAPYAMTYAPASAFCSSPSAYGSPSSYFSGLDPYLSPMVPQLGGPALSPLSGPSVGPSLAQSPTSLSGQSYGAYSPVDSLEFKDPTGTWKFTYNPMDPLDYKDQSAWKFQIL

Row | Sequence | binding signal (FEV) | binding signal (ETV5) | binding signal (HSF1) | binding signal (SPIC) | binding signal (ELF4) | binding signal (ELK4) | binding signal (ETV2) | binding signal (ELF3) | binding signal (CRX) | binding signal (ETV1)
1 | TCAACC | 1.19 fold enrichment (6-mer frequency, TF over GST control) | 1.22 fold enrichment (6-mer frequency, TF over GST control) | 1.03 fold enrichment (6-mer frequency, TF over GST control) | 1.07 fold enrichment (6-mer frequency, TF over GST control) | 1.19 fold enrichment (6-mer frequency, TF over GST control) | 1.16 fold enrichment (6-mer frequency, TF over GST control) | 1.3 fold enrichment (6-mer frequency, TF over GST control) | 1.16 fold enrichment (6-mer frequency, TF over GST control) | 1.09 fold enrichment (6-mer frequency, TF over GST control) | 1.23 fold enrichment (6-mer frequency, TF over GST control)
2 | CAATCC | 1.17 fold enrichment (6-mer frequency, TF over GST control) | 1.12 fold enrichment (6-mer frequency, TF over GST control) | 1.37 fold enrichment (6-mer frequency, TF over GST control) | 1.11 fold enrichment (6-mer frequency, TF over GST control) | 1.19 fold enrichment (6-mer frequency, TF over GST control) | 1.19 fold enrichment (6-mer frequency, TF over GST control) | 1.38 fold enrichment (6-mer frequency, TF over GST control) | 1.3 fold enrichment (6-mer frequency, TF over GST control) | 1.6 fold enrichment (6-mer frequency, TF over GST control) | 1.19 fold enrichment (6-mer frequency, TF over GST control)
3 | TAGATG | 1.22 fold enrichment (6-mer frequency, TF over GST control) | 1.22 fold enrichment (6-mer frequency, TF over GST control) | 1.66 fold enrichment (6-mer frequency, TF over GST control) | 1.57 fold enrichment (6-mer frequency, TF over GST control) | 1.18 fold enrichment (6-mer frequency, TF over GST control) | 1.3 fold enrichment (6-mer frequency, TF over GST control) | 1.37 fold enrichment (6-mer frequency, TF over GST control) | 1.32 fold enrichment (6-mer frequency, TF over GST control) | 1.52 fold enrichment (6-mer frequency, TF over GST control) | 1.15 fold enrichment (6-mer frequency, TF over GST control)
4 | CCATAA | 1.11 fold enrichment (6-mer frequency, TF over GST control) | 1.12 fold enrichment (6-mer frequency, TF over GST control) | 1.29 fold enrichment (6-mer frequency, TF over GST control) | 1.33 fold enrichment (6-mer frequency, TF over GST control) | 1.19 fold enrichment (6-mer frequency, TF over GST control) | 1.11 fold enrichment (6-mer frequency, TF over GST control) | 1.24 fold enrichment (6-mer frequency, TF over GST control) | 1.07 fold enrichment (6-mer frequency, TF over GST control) | 1.64 fold enrichment (6-mer frequency, TF over GST control) | 1.23 fold enrichment (6-mer frequency, TF over GST control)
5 | TTTGAT | 1.17 fold enrichment (6-mer frequency, TF over GST control) | 1.23 fold enrichment (6-mer frequency, TF over GST control) | 1.37 fold enrichment (6-mer frequency, TF over GST control) | 1.26 fold enrichment (6-mer frequency, TF over GST control) | 1.22 fold enrichment (6-mer frequency, TF over GST control) | 1.2 fold enrichment (6-mer frequency, TF over GST control) | 1.22 fold enrichment (6-mer frequency, TF over GST control) | 1.18 fold enrichment (6-mer frequency, TF over GST control) | 1.6 fold enrichment (6-mer frequency, TF over GST control) | 1.25 fold enrichment (6-mer frequency, TF over GST control)
6 | CGCTTT | 1.18 fold enrichment (6-mer frequency, TF over GST control) | 1.21 fold enrichment (6-mer frequency, TF over GST control) | 1.11 fold enrichment (6-mer frequency, TF over GST control) | 1.17 fold enrichment (6-mer frequency, TF over GST control) | 1.31 fold enrichment (6-mer frequency, TF over GST control) | 1.17 fold enrichment (6-mer frequency, TF over GST control) | 1.09 fold enrichment (6-mer frequency, TF over GST control) | 1.22 fold enrichment (6-mer frequency, TF over GST control) | 1.37 fold enrichment (6-mer frequency, TF over GST control) | 1.4 fold enrichment (6-mer frequency, TF over GST control)
7 | ACCTAC | 1.17 fold enrichment (6-mer frequency, TF over GST control) | 1.13 fold enrichment (6-mer frequency, TF over GST control) | 1.07 fold enrichment (6-mer frequency, TF over GST control) | 1.13 fold enrichment (6-mer frequency, TF over GST control) | 1.24 fold enrichment (6-mer frequency, TF over GST control) | 1.22 fold enrichment (6-mer frequency, TF over GST control) | 1.23 fold enrichment (6-mer frequency, TF over GST control) | 1.29 fold enrichment (6-mer frequency, TF over GST control) | 1.02 fold enrichment (6-mer frequency, TF over GST control) | 1.23 fold enrichment (6-mer frequency, TF over GST control)
